This note sets out measurements from PubChem BioAssay (NCATS).

In assay [1] the target is Lysosomal acid glucosylceramidase (Homo sapiens) (UniProt P04062). The assay can be described thus: Glucocerebrosidase-p2 (AID 348; in the data active = potency below about 10 µM; also: potency is read from the fitted curve at half-maximal effect). To be noted: purified GBA, blue fluorogenic substrate, 40 min. The method in brief:
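Compounds titrated from 0.6 nM upwards against 0.2 nM enzyme in pH 5.9 citric acid/KH2PO4, taurocholate, tween-20; blue fluorogenic substrate 80 uM, 40 min room temperature, stopped and read Ex 365/Em 440 for AC50.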

Assay [2] addresses Cytochrome P450 1A2 (Homo sapiens) (UniProt P05177). Nature of the assay: p450-cyp1a2 (AID 410; calls by dose curve; also: potency is read from the fitted curve at half-maximal effect). The following applies: recombinant CYP1A2, luciferin-ME demethylation, luminescence; series mostly up to 11.4 µM. In outline:
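Human CYP1A2 (20nM) demethylated Luciferin-ME at its Km (100uM) in 100mM KPO4. After 10 min compound preincubation, NADPH regeneration ran the reaction 60 min at room temperature. Luciferin was read by luminescence, normalized to 57 uM furafylline.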

Assay [3] in a line: NFAT Signaling Pathway (AID 444).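 Also: carbachol stimulus at about its EC50 of 1 µM final; % is scaled to controls: 0 for no effect and ±100 for the full control effect.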 The following applies: Jurkat NFAT-bla M1, carbachol, beta-lactamase ratio, 5 h; at 7.69 µM (top of the series) unless noted. In outline:
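Jurkat cells with NFAT-driven β-lactamase reporter and co-expressed M1 receptor, stimulated with carbachol (final 1 uM, ~EC50), compound titration, 5 h at 37 °C. CCF4 loaded 1 h at RT; 460/530 nm ratio gave %activity and AC50.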

A short description of assay [4]: Stat Signaling Pathway (AID 446).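 Also: ME-180 cervical cancer cells given 40 pM IL-6 alongside compound; SIE-controlled beta-lactamase reporter measured as 460/530 nm FRET emission ratio; % is scaled to controls: 0 for no effect and ±100 for the full control effect.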 The following applies: ME-180 SIE beta-lactamase reporter, IL-6 stimulated, 5 h; at 7.69 µM (top of the series) unless noted. In outline:
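ME-180 cells carrying a SIE-driven beta-lactamase reporter are stimulated with 40 pM IL-6 for 5 h at 37C in the presence of compound. The 460/530 nm FRET substrate ratio is read after 2.5 h at RT. Data are normalised to 300 pM IL-6 and to 125 nM JAK inhibitor controls.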

Assay [5] concerns the target Glucocorticoid receptor (Homo sapiens) (UniProt P04150). Nature of the assay: GR-EFC Redistribution (AID 451; calls by dose curve; also: potency is read from the fitted curve at half-maximal effect). To be noted: CHO-K1 GR-EFC translocation, beta-gal luminescence, 2 h. In outline:
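CHO-K1 cells expressing nuclear EA and GR-ED fragments of b-gal; compounds titrated up to 46 uM final, 2 h at 37 C. GR nuclear translocation read as complemented b-gal luminescence after 1 h RT detection.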

Assay [6] addresses Mitogen-activated protein kinase 10 (Mus musculus) (UniProt Q61831). The assay can be described thus: JNK3 AlphaScreen Assay (AID 530).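 Also: kinase came from lysate of stimulated human HepG2 cells; signal reports phosphorylation of biotinylated GST-cJun 1-79 at Ser73 with 10 µM ATP; % is scaled to controls: 0 for no effect and ±100 for the full control effect.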 To be noted: JNK3 lysate, c-Jun phosphorylation; series mostly up to 11.4 µM. The method in brief: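 qHTS format: compounds tested as titrations against IL-1beta/TNF-alpha-activated HepG2 lysate JNK3 with biotin-GST-cJun substrate and 10 uM ATP at room temperature. Loss of anti-phospho-cJun AlphaScreen signal indicates inhibition.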
For orientation: In Alpha technology, singlet oxygen from a donor bead excites a nearby acceptor bead.

The target of assay [7] is Glucocorticoid receptor (Homo sapiens) (UniProt P04150). Nature of the assay: GR-GFP Redistribution (AID 450;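 active = compounds whose dose series gives a full or clear partial fitted curve of increased nuclear translocation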; also: potency is read from the fitted curve at half-maximal effect). The following applies: U2OS GR-GFP nuclear translocation, laser cytometry, 2 h.
Chain of Glucocorticoid receptor (Homo sapiens) (P04150 whole entry, looked up, the tested form may be a part): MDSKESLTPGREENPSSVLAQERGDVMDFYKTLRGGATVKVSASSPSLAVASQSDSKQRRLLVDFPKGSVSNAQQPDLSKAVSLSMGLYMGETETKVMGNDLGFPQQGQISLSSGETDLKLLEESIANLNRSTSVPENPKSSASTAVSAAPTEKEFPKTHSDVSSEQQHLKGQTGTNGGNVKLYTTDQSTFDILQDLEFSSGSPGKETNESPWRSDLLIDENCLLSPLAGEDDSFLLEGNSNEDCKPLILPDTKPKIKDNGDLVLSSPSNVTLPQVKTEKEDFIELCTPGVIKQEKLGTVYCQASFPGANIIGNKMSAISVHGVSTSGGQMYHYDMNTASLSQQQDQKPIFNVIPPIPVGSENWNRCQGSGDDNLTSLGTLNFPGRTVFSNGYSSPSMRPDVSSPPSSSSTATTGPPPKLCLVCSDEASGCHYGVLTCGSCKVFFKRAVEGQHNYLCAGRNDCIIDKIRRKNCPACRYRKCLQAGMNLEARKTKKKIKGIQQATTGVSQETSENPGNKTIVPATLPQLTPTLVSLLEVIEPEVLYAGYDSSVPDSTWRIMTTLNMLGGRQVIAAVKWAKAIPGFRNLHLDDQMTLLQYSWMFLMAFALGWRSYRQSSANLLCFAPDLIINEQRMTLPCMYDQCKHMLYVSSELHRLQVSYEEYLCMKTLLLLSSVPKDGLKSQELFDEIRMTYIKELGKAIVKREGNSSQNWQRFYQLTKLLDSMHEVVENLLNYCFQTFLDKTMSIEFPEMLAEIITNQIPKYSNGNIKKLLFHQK
For assay [8], the target named is 3',5'-cyclic-AMP phosphodiesterase 4B (Homo sapiens) (UniProt Q07343). The assay can be described thus: qHTS Assay for Inhibitors of PDE-IV (AID 607; active = well fitted activation curve with a large enough effect in the main read-out, with a control signal flat, not every such curve was filed as active; also: % of control where 0% means no effect). The following applies: HEK293 ACTOne CNG channel cells, membrane potential fluorescence; series mostly up to 22.9 µM. The method in brief:
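HEK293 ACTOne cells with CNG channel (1000/well), endogenous PDE4; membrane potential dye, compounds up to 22.9 uM final. Fluorescence Ex 535/Em 590; RO 20-1724 (100 uM final) as reference.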

Assay [9] deals with Cytochrome P450 2D6 (Homo sapiens) (UniProt P10635). Nature of the assay: qHTS Assay for Inhibitors and Substrates of Cytochrome P450 2D6 (AID 891; active = well fitted curve in the direction sought with a large enough effect; an effect the other way counts as inactive or inconclusive; also: potency is read from the fitted curve at half-maximal effect; nearly all actives have a fitted effect of over 60% in size). The following applies: recombinant CYP2D6, luciferin-ME EGE luminescence; series mostly up to 11.4 µM. The method in brief: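 Human CYP2D6 (5 nM) with 30 uM Luciferin-ME EGE (at Km) in 100 mM KPO4, compound preincubated 10 min, then NADPH regeneration system for 60 min at room temperature. Luciferin read by luminescence; normalized to 1.43 uM quinidine.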
Chain of Cytochrome P450 2D6 (Homo sapiens) (P10635 whole entry, looked up): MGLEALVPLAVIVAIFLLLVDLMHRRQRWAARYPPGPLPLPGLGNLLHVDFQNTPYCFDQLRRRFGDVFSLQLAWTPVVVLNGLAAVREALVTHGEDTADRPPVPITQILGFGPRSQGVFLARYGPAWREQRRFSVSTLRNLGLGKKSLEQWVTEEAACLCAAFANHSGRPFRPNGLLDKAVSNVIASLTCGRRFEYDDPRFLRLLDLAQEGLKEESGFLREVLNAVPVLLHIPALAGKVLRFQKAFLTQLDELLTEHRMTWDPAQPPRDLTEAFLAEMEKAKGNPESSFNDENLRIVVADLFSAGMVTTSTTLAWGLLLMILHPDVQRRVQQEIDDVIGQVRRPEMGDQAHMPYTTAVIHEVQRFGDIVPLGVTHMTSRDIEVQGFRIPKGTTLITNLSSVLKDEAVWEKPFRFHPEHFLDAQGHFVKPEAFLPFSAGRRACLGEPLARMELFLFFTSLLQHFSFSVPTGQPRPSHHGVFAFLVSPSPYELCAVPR
On the technique in general: qHTS replaces the single test concentration by a dilution series.

Assay [10] has as its target Cytochrome P450 3A4 (Homo sapiens) (UniProt P08684). Nature of the assay: qHTS Assay for Activators of Cytochrome P450 3A4 (AID 885; active = well fitted curve in the direction sought with a large enough effect; an effect the other way counts as inactive or inconclusive; also: nearly all actives have a fitted effect of over 65% in size). The following applies: recombinant CYP3A4, Luciferin-PPXE luminescence, 60 min; series mostly up to 11.4 µM. In outline: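 Human CYP3A4 (20 nM) with Luciferin-PPXE at 25 uM (its KM) in 200 mM KPO4; 10 min compound preincubation, then NADPH regeneration and 60 min reaction at RT. Luciferin read by luminescence; normalized to 57 uM ketoconazole full inhibition.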

Assay [11] has as its target Cytochrome P450 2C19 (Homo sapiens) (UniProt P33261). Nature of the assay: qHTS Assay for Inhibitors and Substrates of Cytochrome P450 2C19 (AID 899; active = well fitted curve in the direction sought with a large enough effect; an effect the other way counts as inactive or inconclusive; also: potency is read from the fitted curve at half-maximal effect; nearly all actives have a fitted effect of over 60% in size). To be noted: recombinant CYP2C19, luciferin-H EGE luminescence; series mostly up to 11.4 µM. In outline: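 5 nM human CYP2C19 with 10uM Luciferin-H EGE (at KM) in 50mM KPO4, compound preincubated 10 min at 37C, then NADPH regeneration for 60 min at 37C. Luciferin read by luminescence after detection reagent; normalized to 57uM ketoconazole as full inhibition.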

The nature of assay [12]: qHTS Assay for Identification of Small Molecule Agonists for Hypoxia Response Element Signaling Pathway (AID 914; active = well fitted activation curve with a large enough effect in the signal ratio, with a control signal flat, not every such curve was filed as active; the % refers to the signal ratio; also: % of control where 0% means no effect). To be noted: ME-180 (cervical carcinoma) HRE-bla reporter, beta-lactamase ratio, CoCl2, 17 h; activation: hits give high values. In outline:
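Reporter activity (beta-lactamase, CCF4 460nm/530nm ratio) in HRE-bla ME-180 cells is recorded after 17 h compound exposure with EC50 CoCl2 at 37 degrees Celsius. AC50 values come from titration data.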

Assay [13] deals with Cytochrome P450 2C9 (Homo sapiens) (UniProt P11712). Nature of the assay: qHTS Assay for Inhibitors and Substrates of Cytochrome P450 2C9 (AID 883; active = well fitted curve in the direction sought with a large enough effect; an effect the other way counts as inactive or inconclusive; also: potency is read from the fitted curve at half-maximal effect; nearly all actives have a fitted effect of over 60% in size). To be noted: recombinant CYP2C9, luciferin-H luminescence, 60 min; series mostly up to 11.4 µM. In outline: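 Human CYP2C9 (10nM) with Luciferin-H at 100uM (its KM) in 25mM KPO4; compound preincubated 10 min at 37C, then NADPH regeneration for 60 min at 37C. Luciferin read by luminescence after detection reagent; normalized to 57uM sulphaphenazole as full inhibition.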
Chain of Cytochrome P450 2C9 (Homo sapiens) (P11712 whole entry, looked up): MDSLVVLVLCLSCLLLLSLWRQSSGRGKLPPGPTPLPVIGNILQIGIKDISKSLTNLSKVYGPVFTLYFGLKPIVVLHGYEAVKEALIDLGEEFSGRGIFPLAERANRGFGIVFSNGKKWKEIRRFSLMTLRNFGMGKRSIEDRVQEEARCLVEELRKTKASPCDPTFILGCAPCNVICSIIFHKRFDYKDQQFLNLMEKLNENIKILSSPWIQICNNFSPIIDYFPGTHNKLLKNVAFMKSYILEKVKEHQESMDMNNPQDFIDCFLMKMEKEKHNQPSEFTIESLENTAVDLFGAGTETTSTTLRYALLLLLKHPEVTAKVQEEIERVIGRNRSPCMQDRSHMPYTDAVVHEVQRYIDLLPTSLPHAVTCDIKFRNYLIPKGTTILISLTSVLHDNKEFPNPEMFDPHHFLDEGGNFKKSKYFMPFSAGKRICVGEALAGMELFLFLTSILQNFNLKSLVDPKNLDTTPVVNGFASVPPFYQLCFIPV

Unmarked numbers belong to inactive results. Results filed as inconclusive are left out. Calls of active or inactive are those of the source. Unless noted, calls follow the shape of the dose curve; as a rule, active = well fitted curve in either direction with a large enough effect (not every such curve was filed as active); inconclusive = small, poorly fitted or top-dose-only effect, or another doubt; inactive = flat fitted curve, though single readings scatter. Where only a bound is given, the exact number is not on record here.

Chain of Cytochrome P450 3A4 (Homo sapiens) (P08684 whole entry, looked up): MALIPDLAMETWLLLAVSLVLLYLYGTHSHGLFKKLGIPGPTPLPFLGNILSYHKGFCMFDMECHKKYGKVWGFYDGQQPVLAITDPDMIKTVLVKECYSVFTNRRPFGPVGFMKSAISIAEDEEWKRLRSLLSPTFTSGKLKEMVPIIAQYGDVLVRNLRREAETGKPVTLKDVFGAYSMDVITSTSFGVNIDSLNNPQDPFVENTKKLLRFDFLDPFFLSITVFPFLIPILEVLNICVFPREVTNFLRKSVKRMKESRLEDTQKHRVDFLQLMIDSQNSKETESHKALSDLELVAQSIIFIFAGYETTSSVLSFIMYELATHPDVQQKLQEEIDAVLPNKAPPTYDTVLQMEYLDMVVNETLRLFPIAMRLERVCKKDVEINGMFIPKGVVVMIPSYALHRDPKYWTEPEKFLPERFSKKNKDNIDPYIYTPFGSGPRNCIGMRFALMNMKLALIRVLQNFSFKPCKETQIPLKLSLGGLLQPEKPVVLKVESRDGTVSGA
Chain of Lysosomal acid glucosylceramidase (Homo sapiens) (P04062 whole entry, looked up): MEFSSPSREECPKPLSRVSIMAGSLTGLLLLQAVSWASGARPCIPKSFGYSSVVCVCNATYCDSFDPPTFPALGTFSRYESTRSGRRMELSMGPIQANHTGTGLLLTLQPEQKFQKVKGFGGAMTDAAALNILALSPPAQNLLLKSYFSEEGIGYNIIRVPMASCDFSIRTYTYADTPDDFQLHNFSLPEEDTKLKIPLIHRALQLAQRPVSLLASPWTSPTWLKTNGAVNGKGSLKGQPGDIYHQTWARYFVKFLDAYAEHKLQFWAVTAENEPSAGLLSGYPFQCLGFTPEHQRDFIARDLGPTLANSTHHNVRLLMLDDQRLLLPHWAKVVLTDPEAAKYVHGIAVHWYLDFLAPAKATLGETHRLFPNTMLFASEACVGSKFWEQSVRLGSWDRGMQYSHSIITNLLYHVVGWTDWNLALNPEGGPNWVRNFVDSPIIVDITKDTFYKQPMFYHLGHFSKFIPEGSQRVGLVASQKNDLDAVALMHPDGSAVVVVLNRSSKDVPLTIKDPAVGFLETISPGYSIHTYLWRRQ
Chain of 3',5'-cyclic-AMP phosphodiesterase 4B (Homo sapiens) (Q07343 whole entry, looked up): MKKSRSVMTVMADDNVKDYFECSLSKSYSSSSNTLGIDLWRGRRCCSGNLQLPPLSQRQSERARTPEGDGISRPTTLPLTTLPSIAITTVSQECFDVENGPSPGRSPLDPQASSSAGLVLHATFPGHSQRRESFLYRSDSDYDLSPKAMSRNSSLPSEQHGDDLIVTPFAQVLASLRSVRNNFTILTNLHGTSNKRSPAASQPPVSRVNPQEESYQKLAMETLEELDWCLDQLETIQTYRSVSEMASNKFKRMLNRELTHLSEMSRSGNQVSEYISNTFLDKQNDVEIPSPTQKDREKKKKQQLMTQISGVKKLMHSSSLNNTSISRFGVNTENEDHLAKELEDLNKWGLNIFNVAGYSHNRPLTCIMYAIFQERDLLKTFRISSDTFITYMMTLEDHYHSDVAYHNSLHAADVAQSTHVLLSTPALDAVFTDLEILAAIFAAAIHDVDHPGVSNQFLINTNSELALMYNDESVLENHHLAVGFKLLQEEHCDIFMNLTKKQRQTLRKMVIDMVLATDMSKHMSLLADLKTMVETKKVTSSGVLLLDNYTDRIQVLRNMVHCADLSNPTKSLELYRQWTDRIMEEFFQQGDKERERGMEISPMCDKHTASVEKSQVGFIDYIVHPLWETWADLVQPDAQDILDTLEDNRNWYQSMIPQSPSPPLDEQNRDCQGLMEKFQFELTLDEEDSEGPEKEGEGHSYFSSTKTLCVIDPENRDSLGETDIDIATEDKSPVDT
Chain of Cytochrome P450 2C19 (Homo sapiens) (P33261 whole entry, looked up): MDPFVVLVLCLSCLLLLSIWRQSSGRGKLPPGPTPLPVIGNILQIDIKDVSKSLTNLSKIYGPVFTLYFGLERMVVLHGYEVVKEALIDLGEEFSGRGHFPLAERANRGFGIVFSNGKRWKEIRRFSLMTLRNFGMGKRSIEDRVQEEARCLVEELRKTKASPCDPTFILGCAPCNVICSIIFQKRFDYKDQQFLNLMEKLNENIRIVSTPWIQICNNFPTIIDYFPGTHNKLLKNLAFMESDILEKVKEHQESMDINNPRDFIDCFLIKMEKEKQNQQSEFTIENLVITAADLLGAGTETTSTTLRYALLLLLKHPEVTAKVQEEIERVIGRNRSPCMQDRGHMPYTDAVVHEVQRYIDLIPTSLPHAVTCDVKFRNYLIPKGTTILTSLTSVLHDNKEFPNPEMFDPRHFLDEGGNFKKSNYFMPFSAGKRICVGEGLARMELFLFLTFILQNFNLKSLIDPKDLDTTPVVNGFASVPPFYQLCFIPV
Chain of Cytochrome P450 1A2 (Homo sapiens) (P05177 whole entry, looked up): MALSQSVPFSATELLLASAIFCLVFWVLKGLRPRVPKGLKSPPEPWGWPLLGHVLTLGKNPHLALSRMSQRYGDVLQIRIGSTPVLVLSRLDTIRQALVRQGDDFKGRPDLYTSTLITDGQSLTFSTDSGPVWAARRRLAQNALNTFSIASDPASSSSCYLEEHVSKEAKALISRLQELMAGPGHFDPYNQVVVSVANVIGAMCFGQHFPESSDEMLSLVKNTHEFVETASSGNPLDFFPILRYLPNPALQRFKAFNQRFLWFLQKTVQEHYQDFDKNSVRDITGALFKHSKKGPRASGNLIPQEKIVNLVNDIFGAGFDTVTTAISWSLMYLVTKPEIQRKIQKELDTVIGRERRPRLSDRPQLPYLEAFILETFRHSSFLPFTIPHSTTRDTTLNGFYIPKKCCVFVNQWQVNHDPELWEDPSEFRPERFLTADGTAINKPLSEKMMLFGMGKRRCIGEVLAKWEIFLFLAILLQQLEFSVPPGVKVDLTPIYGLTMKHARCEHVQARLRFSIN

Regarding `O=C(c1ccncc1)N1CCC2(CCCN(c3cccc(-c4ccccc4)c3)C2)CC1`, the Potency is greater than 11.4 µM in assay [1], 12.6 µM (active) in assay [2] and greater than 46 µM in [5]. Besides, the activity change, negative = inhibition in assay [3] was -6.09%. In assay [4], the activity, negative = inhibition was -7.37%. For the same molecule, the Potency result in assay [6] was “inactive”.
Regarding `CN(C)CCCn1c2c3ccccc3ccc2c2oc(=O)c3ccccc3c21`, the Potency in [1] was greater than 11.4 µM; in assay [2], 0.316 µM (active); in assay [7], greater than 46 µM; in [5] it was greater than 9.22 µM; in [9], 1.26 µM (active). For the same molecule, the activity change, negative = inhibition in [3] is -13.6%. Moreover, the Potency result in assay [6] and in assay [8] was “inactive” each time.
For the molecule `COc1ccc(-c2csc3c2[N+]2=CCC=C2C3=O)cc1`, the Potency in assay [1] was greater than 11.4 µM; in assay [2], 0.501 µM (active); in assay [7], greater than 46 µM; in [5], greater than 9.22 µM; in assay [9], 3.16 µM (active); in assay [11], 3.98 µM (active). Besides, the activity, negative = inhibition in assay [4] is -14.9%. Besides, the Potency result in assay [6], in [8] and in [10] was “inactive” throughout. Further, in assay [12], the activation is 4.84%.
`Nc1nc(Sc2ccc([N+](=O)[O-])c3nonc23)c2[nH]cnc2n1`: the Potency in [1] was greater than 11.4 µM; in assay [7], greater than 46 µM; in assay [5], greater than 9.22 µM; in assay [13] it was 3.16 µM (active); in [11] it was 1.58 µM (active). The activity change, negative = inhibition in assay [2] is -26.1% [at 2.29 µM]. Besides, the activity, negative = inhibition in assay [4] was -12.4%. The Potency result in assay [6] and in assay [8] was “inactive” in each case.
Regarding `COc1cccc(Nc2ncc3ncc(=O)n(C4CC4)c3n2)c1`, the Potency in [1] is greater than 11.4 µM; in assay [2], 0.631 µM (active); in assay [7], greater than 9.22 µM; in [5], greater than 46 µM. Moreover, in [3], the activity change, negative = inhibition is -22.2%. In [4], the activity, negative = inhibition was -24.1%. For the same molecule, the Potency entry in assay [6], in assay [8] and in assay [10] was “inactive” throughout.
Turning to `COc1ccc2c(=O)cc(-c3ccncc3)oc2c1OC`, the Potency in [1] was greater than 11.4 µM; in assay [2], 1.58 µM (active); in [7] it was greater than 46 µM; in assay [5], greater than 9.22 µM; in assay [11] it was 1.58 µM (active). In addition, in assay [3], the activity change, negative = inhibition was 2.62%. For the same molecule, in assay [4], the activity, negative = inhibition is -17.8%. Also, the Potency entry in assay [6], in [8] and in assay [10] was “inactive” in each case.
Regarding `COc1ccc2nc3cc(Cl)ccc3c(Nc3ccc(O)c(CN4CCN(C)CC4)c3)c2c1`, the Potency was greater than 11.4 µM in assay [1], 3.98 µM (active) in [2], greater than 46 µM in assay [7] and greater than 9.22 µM in [5]. The activity, negative = inhibition in assay [4] was 23%. In addition, in assay [6], the Potency entry is “inactive”. The activation in assay [12] was 26.1%.
`Cc1c(S(=O)(=O)O)ccc(N=Nc2c(O)c(C(=O)O)cc3ccccc23)c1Cl`: the Potency in assay [1] was greater than 11.4 µM; in assay [2], 5.01 µM (active); in [7], greater than 46 µM; in assay [5] it was greater than 9.22 µM. Besides, in [3], the activity change, negative = inhibition is -10.7%. For the same molecule, the activity, negative = inhibition in assay [4] was -10.2%. Further, the Potency result in assay [6] and in [8] was “inactive” in each case. Moreover, in assay [12], the activation was -17.8%.
